Screening results: PubChem BioAssay, National Center for Advancing Translational Sciences (NCATS)
Sfp inh: qHTS Assay for Inhibitors of Bacillus subtilis Sfp phosphopantetheinyl transferase (PPTase). 4'-phosphopantetheinyl transferase ffp (Bacillus subtilis), Q9F4F7. Biochemical Sfp PPTase activity, qHTS. Potency, µM, for the others: largest response in the series, negative = inhibition, hits mostly inhibitors. hit rate 3.5% among 310,000. AID 1490, 2009;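 further: the enzyme is Sfp with the accession as filed and its product quenches rhodamine fluorescence; potency means the concentration at half of the fitted maximal effect; 0% = enzyme reaction without inhibitor and -100% = no enzyme wells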
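Sfp 15 nM + cpd, 15 min RT; start w/ rhodamine-CoA 5 uM, BHQ-2-YbbR 12.5 uM (final); 50 mM Hepes pH 7.6, 10 mM MgCl2, 0.01% NP-40, 0.01% BSA; read 525/598 nm at 0 and 30 min.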
Tau FP inhib: qHTS for Inhibitors of Tau Fibril Formation, Fluorescence Polarization | Microtubule-associated protein tau (Homo sapiens), P10636 | K18 P301L tau heparin fibrillization, Alexa594 FP, 6 h | Potency, µM (titrated, usually from 57.7 µM), inactives show at the highest dose activity, negative = inhibition, usual class: inhibitors | hit rate 0.39% among 280,000; further: potency means the concentration at half of the fitted maximal effect; nearly all actives have a fitted effect of over 55% in size
Target sequence (P10636 561-689 P618L limits assumed): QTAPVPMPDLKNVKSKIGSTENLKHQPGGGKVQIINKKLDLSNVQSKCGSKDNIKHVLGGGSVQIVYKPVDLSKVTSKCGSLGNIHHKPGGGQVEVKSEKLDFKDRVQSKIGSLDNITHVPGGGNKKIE
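Steps: dispense K18 P301L tau (15 uM plus 0.24 uM Alexa 594 tracer, final) in pH 7 sodium acetate; add compound; add heparin (20 uM final); incubate 6 hr, 37 C; add ThT (30 uM final); after 1 hr ambient, read FP.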
Tau fluor cs: Counterscreen qHTS for Inhibitors of Tau Fibril Formation, Fluorescence Polarization. tau K18 P301L Alexa594 fluorescence, heparin fibrillization. Potency, µM (series often up to 57.7 µM), without a hit: top-dose activity change, negative = decrease. hit rate 0.93% among 280,000; further: potency means the concentration at half of the fitted maximal effect; nearly all actives have a fitted effect of over 55% in size
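Human K18 P301L tau (15 uM unlabeled plus 0.24 uM Alexa 594-labeled, final) in 100 mM sodium acetate pH 7 was mixed with compound and 20 uM heparin and incubated 6 hr at 37 C.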
Tau ThT inhib: qHTS for Inhibitors of Tau Fibril Formation, Thioflavin T Binding; Potency, µM (top dose mostly 57.4 µM), for inactives: top-dose activity, negative = inhibition, most hits filed as inhibitors; Microtubule-associated protein tau (Homo sapiens), P10636; recombinant tau K18 P301L (four-repeat tau fragment), heparin-induced fibrillization, ThT fluorescence; hit rate 2.1% among 270,000; further: potency means the concentration at half of the fitted maximal effect; nearly all actives have a fitted effect of over 55% in size
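In this qHTS, human K18 P301L tau is incubated with compound and heparin for 6 hr at 37 C, and Thioflavin T fluorescence then reports fibril load.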
FBPA coupling cs: qHTS Assay for Inhibitors of Fructose-1,6-bisphosphate Aldolase from Giardia Lamblia: Coupling assay counterscreen; coupling enzyme system counterscreen, AmpLite Red fluorescence; activity change, negative = inhibition, % at 58.2 µM, hits read low; hit rate 0.67% among 290,000; in the data active means activity change below about -30%
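Fluorescence at 525 nm excitation and 598 nm emission measured inhibition of the coupled detection system without aldolase. Compounds (at 57.5 uM final) were preincubated 10 min at room temperature with coupling enzyme reagent before a 20 min substrate/AmpLite Red step.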
Starred values were filed as active, the others as inactive; ? = inconclusive; nt = no result shown; ! = not confirmed by another sample; [ ] = dose if it differs, or a comment. In the library only some 5.2% were active in any assay of this set; here they are far more common. Unless noted, the call rests on the fitted dose curve; in most records, active means well fitted curve in the direction sought with a large enough effect; inconclusive means small, poorly fitted or top-dose-only effect, or another doubt; inactive means no such curve, though single readings can be large; an effect the other way counts as inactive or inconclusive. Unless noted, on the % scale 0 is the no-effect control and ±100 the full control effect.

SMILES | Sfp inh | Tau FP inhib | Tau fluor cs | Tau ThT inhib | FBPA coupling cs
Cc1ccc(N2C(=O)/C(=C/c3ccc(CN(CCC#N)S(C)(=O)=O)o3)C(=O)NC2=S)cc1C | 22µM* | ? | -26% | 18µM* | 1
CN1C(=O)/C(=C\c2ccc(N3CCCCC3)o2)C(=O)NC1=S | -14% | -11% | -8% | ? | 1
O=C(Nc1ccc(Cl)c(C(F)(F)F)c1)NC1CC2CCCC(C1)N2Cc1ccccc1 (stereo not given) | -2% | 28µM* | ? | -12% | 2
CN1/C(=C\C=C2C(=O)NC(=O)NC2=O)C(C)(C)c2ccccc21 | 10% | -3% | -7% | ? | -1
COc1cc(O)c(C(=O)O)c(-c2cc(O)c(O)cc2C)c1 | 2% | ? | ? | 25µM* | 3
C=CCN1C(=O)NC(=O)/C(=C/c2c(CCN(C)C(=O)c3ccccc3)cc3c(c2OC)OCO3)C1=O | -6% | nt | nt | nt | 0
CCOC(OCC)P(=O)(O)CCCN | 20% | -8% | -11% | -4% | -2
Cc1ccc(N2C(=O)NC(=O)/C(=C\c3cc(C)n(-c4ccc(C(=O)O)cc4)c3C)C2=O)cc1 | -23% | nt | nt | nt | 9
O=C(O)Cc1ccccc1 | 2% | 1% | 3% | 4% | 2
O=C1NC(=O)N(Cc2ccco2)C(=O)/C1=C/C=C/c1ccco1 | -6% | ? | -22% | 8.9µM* | -1
CCCCC[C@@H](/C=C/C=C\CCCCCCCCCC(=O)O)OO | 2% | -4% | -1% | 0% | 3
CCOC(=O)C1(c2ccccc2)CCN(CC(=O)Nc2ccc(C)cc2)CC1 | 6% | 2% | -2% | -3% | -1
NC(C(=O)O)c1cc(=O)[nH]o1 (stereo not given) | 79µM* | -2% | 1% | -2% | nt
c1ccc(CN2CCC3(CCNCC3)CC2)cc1 | -12% | nt | nt | nt | 3
COCCN1C(=O)NC(=O)/C(=C\c2ccc(Br)cc2)C1=O | 50µM* | ? | -6% | ? | 2
NCCNC[C@@H](N)CCCN=C(N)N[N+](=O)[O-] | 11% | nt | nt | nt | -2
N#CC(C#N)=Cc1ccc([N+](=O)[O-])c(O)c1 | 35µM* | ? | ? | 25µM* | -28
COP(=S)(OC)SCn1nnc2ccccc2c1=O | 22µM* | nt | nt | nt | 0
COc1ccc(/C=N\N=C(N)N)cc1 | 13% | 10% | 5% | 12% | 1
O=C1C(Cl)=C(N2CCCCCC2)C(=O)N1c1ccccc1 | 1% | ? | ? | 25µM* | 8
Nc1c(C(=O)NCc2ccco2)c2nc3ccccc3nc2n1CCN1CCCCC1 | -16% | -9% | ? | ? | -2
C=CCN1C(=O)NC(=O)/C(=C/C=C/c2ccccc2)C1=O | 28µM* | ? | -20% | 28µM* | 2
CC1CCC2C(C)C(=O)OC3OC4(C)CCC1C32OO4 (stereo not given) | 89µM*! | -18% | -13% | -6% | 2
COc1ccc(C2=NCC(=O)N(CC(=O)NCc3ccco3)c3sc4c(c32)CCCC4)cc1OC | 50µM* | -9% | -14% | -24% | 1
CCCCC/C=C\C/C=C\C/C=C\C/C=C\CCCC(=O)N(Cc1ccc(O)c(Cl)c1)Cc1ccc(O)c(Cl)c1 | -5% | -2% | 6% | 14% | 4
COC(=O)CCCc1[se]c2ccccc2c1I | -28% | -4%[81.3 µM] | -20%[81.3 µM] | ? | 5
C[C@H](N)Cc1c[nH]c2ccc(OCc3cccs3)cc12 | -17% | 15% | -27% | -17% | 2
Clc1cccc(/C=N\Nc2nccs2)c1 | -4% | 15% | 18µM*[quencher] | ? | -3
